# Experimental data published in ChEMBL document CHEMBL3988442, “University of Dundee, Small-Polar-MMV Screening Library” (2021).
# About 960 (1.5%) of roughly 66,000 compounds showed an effect of 50% or more. Only a selection was taken, and strong results are over-represented in it overall.
# System: Trypanosoma brucei
# Assay: Trypanosoma brucei 72 hour study
# Assay type: functional, organism-based
# Design: scale not given: in the data most compounds retested in dose-response had high values
compound,measurement,setting,value
COc1cccc(CCC(=O)N2CCC[C@@H](N)[C@@H]2c2ccccc2F)c1.Cl,Percent Effect,"30.3 µM, […]",35.53%
COc1ccc(CC(=O)N2CCC[C@@H](N)[C@@H]2c2ccccc2F)cc1.Cl,Percent Effect,"30.3 µM, […]",4.872%
N[C@@H]1CCCN(C(=O)Cc2c[nH]c3ccccc23)[C@H]1c1ccccc1F,Percent Effect,"30.3 µM, […]",82.48%
Cc1cc(C(=O)N2CCC3(CC2)C(=O)N(C)CCN3CC2CC2)c(C)o1.O=C(O)C(F)(F)F,Percent Effect,"30.3 µM, […]",5.817%
COCCN1C(=O)[C@]2(CC[C@@H]3CN(Cc4ccccc4F)C[C@@H]32)N=C1C.O=C(O)C(F)(F)F,Percent Effect,"30.3 µM, […]",-70.3%
COCc1nn(C(C)C)c2c1CCN(Cc1ccccn1)C2.O=C(O)C(F)(F)F.O=C(O)C(F)(F)F,Percent Effect,"30 µM, 30.03 µM",-4.66%
CCS(=O)(=O)N1CCC2(CN(c3ccsc3)C(=O)CN2C)C1.O=C(O)C(F)(F)F (stereo unspecified),Percent Effect,"30 µM, 30.03 µM",-22.46%
Cc1nc(Nc2nccs2)cc(C2CN(C(C)C)C2)n1,Percent Effect,"30.3 µM, […]",5.847%
Cc1nc(Nc2nncs2)cc(C2CCCN2C)n1 (stereo unspecified),Percent Effect,"30.3 µM, […]",-36.12%
Cc1nc(Nc2nnc(C)s2)cc(C2CCCN2C)n1 (stereo unspecified),Percent Effect,"30 µM, 30.03 µM",-13.78%
Cc1csc(Nc2cc(C3CN(C(C)C)C3)nc(C)n2)n1,Percent Effect,"30.3 µM, […]",84.55%
Cc1csc(Nc2cc(C3CCCCN3C)nc(C)n2)n1 (stereo unspecified),Percent Effect,"30 µM, 30.03 µM",67.05%
CNCC(=O)N1CC(c2cc(Nc3nc(C)cs3)nc(C)n2)C1.Cl,Percent Effect,"30.3 µM, […]",20.55%
Cc1cccc(CN2C[C@@H]3COC[C@]3(CNC(=O)c3cccn3C)C2)n1.O=C(O)C(F)(F)F.O=C(O)C(F)(F)F,Percent Effect,"30 µM, 30.03 µM",12.67%
O=C(O)C(F)(F)F.O=C(O)C(F)(F)F.c1cncc(OCc2noc3c2CN(Cc2cccs2)CC3)c1,Percent Effect,"30 µM, 30.03 µM",-9.325%
Cc1ccc(CN2CC[C@H]3[C@@H]2CCC(=O)N3CCN2CCCC2)s1.O=C(O)C(F)(F)F.O=C(O)C(F)(F)F,Percent Effect,"30 µM, 30.03 µM",11.06%
O=C(O)C(F)(F)F.O=C(c1cnc2ccccc2c1)N1CCC2(CCN2c2ncccn2)C1 (stereo unspecified),Percent Effect,"30 µM, 30.03 µM",-41.44%
CN1CCCC(c2cncc(-c3cccc(C(F)(F)F)c3)n2)C1 (stereo unspecified),Percent Effect,"30.3 µM, […]",45.17%
CN1CCCC(c2cccc(-c3cccc(F)c3)n2)C1 (stereo unspecified),Percent Effect,"30.3 µM, […]",6.457%
CN1CCCC(c2cccc(-c3cccc(C(F)(F)F)c3)n2)C1 (stereo unspecified),Percent Effect,"30.3 µM, […]",71.49%
CN(C)C(=O)Cn1c2c(ccc1=O)CCN(Cc1cnn(C)c1)CC2.O=C(O)C(F)(F)F,Percent Effect,"30.3 µM, […]",-19.86%
O=C(NCc1ccco1)[C@H]1CC[C@@H]2[C@@H](CCN2c2ncc(F)cn2)O1.O=C(O)C(F)(F)F,Percent Effect,"30 µM, 30.03 µM",-7.643%
Cc1ccc(N(C)S(=O)(=O)c2cc(C(=O)O)cs2)cc1,Percent Effect,"30.3 µM, […]",-13.08%
Cl.NC(=O)C(c1ccc(F)cc1)N1CCN(CCO)CC1 (stereo unspecified),Percent Effect,"30 µM, 30.03 µM",-19.82%
COc1nccnc1-c1cc(NC2CCNCC2)nc2[nH]ccc12,Percent Effect,"30 µM, 30.03 µM",-21.13%
FC(F)(F)c1ccc(-c2cc(NC3CCNCC3)nc3[nH]ccc23)nc1,Percent Effect,"30.3 µM, […]",-0.8147%
Nc1ccnc(-c2cc(NC3CCNCC3)nc3[nH]ccc23)c1,Percent Effect,"30.3 µM, […]",98.23%
CN(C)CCN1CCC2(CCN(C(=O)c3ccc(F)cc3)CC2)C1=O.O=C(O)C(F)(F)F,Percent Effect,"30.3 µM, […]",-18.87%
CS(=O)(=O)NCc1cnc2n1CCN(Cc1ccoc1)CC2.O=C(O)C(F)(F)F,Percent Effect,"30 µM, 30.03 µM",-17.96%
Cn1cccc1CNCC1CCCn2cc(C(C)(C)C)nc21 (stereo unspecified),Percent Effect,"30.3 µM, […]",99.88%
Cc1cn2c(n1)C(CNCc1cnn3ccccc13)CCC2 (stereo unspecified),Percent Effect,"30.3 µM, […]",-7.399%
CC(C)(C)c1cn2c(n1)C(CNCc1ccccn1)CCC2 (stereo unspecified),Percent Effect,"30.3 µM, […]",52.9%
Cc1nc(C)c(CNCC2CCCn3ccnc32)s1 (stereo unspecified),Percent Effect,"30.3 µM, […]",-1.913%
Cc1ccc(CNCC2CCCn3ccnc32)s1 (stereo unspecified),Percent Effect,"30.3 µM, […]",6.823%
CC(C)(C)c1cn2c(n1)C(CNCc1cnn3ccccc13)CCC2 (stereo unspecified),Percent Effect,"30.3 µM, […]",100%
Cn1cccc1CNCc1nnc2n1CCCC2C(F)(F)F (stereo unspecified),Percent Effect,"30.3 µM, […]",-4.039%
CC(C)(C)c1ncc(CNCC2CCCn3ccnc32)s1 (stereo unspecified),Percent Effect,"30.3 µM, […]",9.708%
Cc1cn2c(n1)C(CNCc1cccc3c1OCO3)CCC2 (stereo unspecified),Percent Effect,"30.3 µM, […]",8.746%
O=C(O)C(F)(F)F.O=C(c1cccc(Cl)c1)N1CC[C@H]2[C@H]1CCN2CC1CCOCC1,Percent Effect,"30 µM, 30.03 µM",13.39%
Cc1noc(C)c1CN1CCC2(CCN(Cc3cccc(F)c3)CC2)C1.O=C(O)C(F)(F)F.O=C(O)C(F)(F)F,Percent Effect,"30.3 µM, […]",-58.32%
Cc1ccc(CN(CCCn2ccnc2)Cc2cnn(C)c2)s1.O=C(O)CC(O)(CC(=O)O)C(=O)O,Percent Effect,"30.3 µM, […]",-61.1%
CNc1ncc2c(n1)CN(C1CC(C)(C)NC(C)(C)C1)C2=O,Percent Effect,"30.3 µM, […]",8.017%
CCn1c(NCc2ccccc2)nc2c(C)nn(C)c2c1=O,Percent Effect,"30.3 µM, […]",-7.911%
CCn1nc(C)c2nc(C)nc(NC3CCCC3)c21,Percent Effect,"30 µM, 30.03 µM",-3.661%
CCn1nc(C)c2nc(C)nc(NCCc3ccccc3)c21,Percent Effect,"30.3 µM, […]",92.15%
CCc1nc(NCCCn2cccn2)c2c(n1)c(C)nn2CC,Percent Effect,"30.3 µM, […]",-16.86%
CCn1nc(C)c2nc(C(C)C)nc(NCCc3ccc(O)cc3)c21,Percent Effect,"30.3 µM, […]",39.22%
CCCc1nc(NCCCO)c2c(n1)c(C)nn2CC,Percent Effect,"30 µM, 30.03 µM",38.76%
Cc1nn(C)c2c(=O)n(C(C)C)c(NCCc3ccccc3)nc12,Percent Effect,"30.3 µM, […]",4.366%
CCCn1c(NCCc2ccccc2)nc2c(C)nn(C)c2c1=O,Percent Effect,"30.3 µM, […]",99.9%
CCn1nc(C)c2nc(C)nc(NCCCn3cccn3)c21,Percent Effect,"30.3 µM, […]",-1.841%
CCCc1nc(NCCCn2cccn2)c2c(n1)c(C)nn2CC,Percent Effect,"30.3 µM, […]",10.65%
CCCc1nc(NCCc2ccccc2)c2c(n1)c(C)nn2CC,Percent Effect,"30.3 µM, […]",99.68%
CCn1nc(C)c2nc(C)nc(NCCc3ccc(C)cc3)c21,Percent Effect,"30.3 µM, […]",100.2%
COc1cccc(CN2C[C@@H]3CC[C@@](O)(c4ccccn4)[C@@H]3C2)c1OC.O=C(O)CC(O)(CC(=O)O)C(=O)O,Percent Effect,"30.3 µM, […]",-12.48%
CC(=O)N1[C@H](CN(C)C)C[C@@H]2CN(C(=O)Cc3cccs3)CC[C@@H]21.O=C(O)C(F)(F)F,Percent Effect,"30.3 µM, […]",-71.88%
Cn1cccc1C(=O)N[C@H]1CN(Cc2ccoc2)[C@@H]2CCCO[C@H]12.O=C(O)C(F)(F)F,Percent Effect,"30.3 µM, […]",-1.992%
Cc1cccc(CN2CCc3ncnc(NC4CCC4)c3CC2)n1.O=C(O)C(F)(F)F.O=C(O)C(F)(F)F,Percent Effect,"30 µM, 30.03 µM",-15.74%
Cc1cc(C(=O)N2CC[C@H]3C[C@H](c4ccncn4)O[C@@H]3C2)no1,Percent Effect,"30 µM, 30.03 µM",-17.17%
CN(Cc1cccnc1)Cc1cncc2c1CCN(Cc1ccoc1)C2.Cl.Cl.Cl,Percent Effect,"30.3 µM, […]",-64.05%
O=C(O)C(F)(F)F.c1cc(CN2C[C@H](OCC3CCOCC3)[C@H]3COC[C@H]32)co1,Percent Effect,"30.3 µM, […]",-13.64%
Cc1ccc(S(=O)(=O)N2CC[C@H]3CO[C@H](CN(C)C)[C@H]3C2)cc1.O=C(O)C(F)(F)F,Percent Effect,"30 µM, 30.03 µM",-6.145%
Cc1ccc(CN2CCC3(CC2)NC(=O)CC3c2ccncc2)cc1C.O=C(O)C(F)(F)F.O=C(O)C(F)(F)F (stereo unspecified),Percent Effect,"30 µM, 30.03 µM",-19.59%
Fc1ccc(-c2nc(CN3CCOC(Cn4cccn4)C3)co2)cc1 (stereo unspecified),Percent Effect,"30.3 µM, […]",15.69%
COc1cc(OC)cc(-c2cc(CN)nc3ccnn23)c1.Cl,Percent Effect,"30.3 µM, […]",0.9349%
Cc1ccc(CN2Cc3ccnn3CC(C(=O)NCC3CC3)C2)o1.O=C(O)C(F)(F)F.O=C(O)C(F)(F)F (stereo unspecified),Percent Effect,"30.3 µM, […]",-12.67%
Cc1cccc(-c2noc(CN3CCOC(Cn4cccn4)C3)n2)c1 (stereo unspecified),Percent Effect,"30.3 µM, […]",7.086%
CCCc1nc(NCCCOC)c2c(n1)c(C)nn2CC,Percent Effect,"30.3 µM, […]",88.3%
CCCc1nc(NCCCOCC)c2c(n1)c(C)nn2CC,Percent Effect,"30.3 µM, […]",-18.63%
CCCc1nc(NCCOC)c2c(n1)c(C)nn2CC,Percent Effect,"30.3 µM, […]",-10.53%
CCOc1ncccc1CNC(=O)NCC(O)c1ccccc1OC (stereo unspecified),Percent Effect,10 µM,-66.27%
COc1c(C)cc(CNCc2ccnc(N3CCOCC3)c2)cc1C.Cl,Percent Effect,"30.3 µM, […]",15.01%
same,Percent Effect,"10 mM, 10 mM as filed; unlikely as a test dose",-23.82%
COc1ccc(CNC(C)c2ccc(Cl)c(Cl)c2)c(OC)c1OC (stereo unspecified),Percent Effect,"30 µM, 30.03 µM",20.68%
c1ccc(-c2cc(NCCCC3CCOC3)n3nccc3n2)cc1 (stereo unspecified),Percent Effect,"30.3 µM, […]",35.81%
Cc1cc2nc(-c3ccccc3)cc(NCC3CCCOC3)n2n1 (stereo unspecified),Percent Effect,"30.3 µM, […]",87.98%
Cc1cc2nc(-c3ccccc3)cc(NCC3CCS(=O)(=O)C3)n2n1 (stereo unspecified),Percent Effect,"30.3 µM, […]",6.285%
COc1cccc(C(NCc2ccc(SC)cc2)c2nccn2C)c1 (stereo unspecified),Percent Effect,10 µM,-34.89%
CCOCC1CN(Cc2cccs2)Cc2nn(C)cc21.O=C(O)C(F)(F)F (stereo unspecified),Percent Effect,"30 µM, 30.03 µM",-3.631%
CCN(CC1CN(Cc2nc(C3CC3)no2)CCO1)c1cccnn1 (stereo unspecified),Percent Effect,"30 µM, 30.03 µM",37.04%
COC(=O)c1ccc(C(=O)N2CCCC(Nc3ccc(F)cc3)C2)cc1 (stereo unspecified),Percent Effect,"30 µM, 30.03 µM",-14.97%
Cc1ccc(C(=O)N2CCCC(Nc3ccc(F)cc3)C2)cc1 (stereo unspecified),Percent Effect,"30 µM, 30.03 µM",-28.83%
CSc1ccc(C(=O)N2CCCC(Nc3ccc(F)cc3)C2)cc1 (stereo unspecified),Percent Effect,"30 µM, 30.03 µM",63.86%
CN(C)C(=O)COC[C@]12COC[C@H]1CN(CCc1ccccc1)C2.O=C(O)C(F)(F)F,Percent Effect,"30.3 µM, […]",-48.5%
c1cnnc(N2CCCC2CNCc2csc(-c3ccco3)n2)c1 (stereo unspecified),Percent Effect,"30.3 µM, […]",17.07%
CN(Cc1coc(-c2ccccc2)n1)CC1CCCN1c1cccnn1 (stereo unspecified),Percent Effect,"30 µM, 30.03 µM",-1.174%
CC(C)c1nc(CN2CCOC(CNc3cccnn3)C2)cs1 (stereo unspecified),Percent Effect,"30.3 µM, […]",100.6%
CCc1nc(CN2CCOC(CNc3cccnn3)C2)cs1 (stereo unspecified),Percent Effect,"30.3 µM, […]",-0.3167%
Cc1nc(CN2CCOC(CNc3cccnn3)C2)cs1 (stereo unspecified),Percent Effect,"30 µM, 30.03 µM",-27.36%
c1ccc(-c2nc(CNCC3CCCN3c3cccnn3)co2)cc1 (stereo unspecified),Percent Effect,"30.3 µM, […]",97.98%
CCc1nc(CNCC2CCCN2c2cccnn2)cs1 (stereo unspecified),Percent Effect,"30.3 µM, […]",4.558%
Cc1nc(CNCC2CCCN2c2cccnn2)cs1 (stereo unspecified),Percent Effect,"30 µM, 30.03 µM",-9.671%
CC(C)CCc1nc(CNCC2CCCN2c2cccnn2)cs1 (stereo unspecified),Percent Effect,"30.3 µM, […]",99.06%
CC(C)c1nc(CNCC2CCCN2c2cccnn2)cs1 (stereo unspecified),Percent Effect,"30.3 µM, […]",100.4%
CCCc1nc(CNCC2CCCN2c2cccnn2)cs1 (stereo unspecified),Percent Effect,"30.3 µM, […]",34.1%
c1ccc(-c2nnc(CNCC3CCCN3c3cccnn3)o2)cc1 (stereo unspecified),Percent Effect,"30 µM, 30.03 µM",-41.79%
